Results reported in PubChem BioAssay AID1159580 (chemical genetic matrix, 2015).
The campaign covered roughly 5,500 compounds. About 2,000 (36%) were called active. Inconclusive results (about 18%) are left out. Rule as the data show it: active = normalized growth mostly below about 0.91 (no sharp cut-off); inconclusive = no clear call, values can overlap the other calls; inactive = mostly above about 0.92. The list shows a part of the results.

Assay: chemical genetic growth profiling, strain panel (AID 1159580);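 also: tested at 20 µM; growth read once vehicle control cultures reached saturation at 30 °C; 1 = growth at the plate median or of vehicle wells; lower values mean less growth of the strain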
Settings: S. cerevisiae deletion strains, growth OD

Measured: normalized growth

CC(C)(C)NCC(O)c1cc(Cl)c(N)c(Cl)c1 (centres undefined)
inactive: locus YAL013W, strain DEP1, hits give low values 1.01 | locus YAL021C, strain ccr4, hits give low values 0.985 | locus YAL026C, strain drs2, hits give low values 1 | locus YAL030W, strain snc1, hits give low values 1 | locus YBL061C, strain skt5, hits give low values 1 | locus YBR009C, strain hhf1, hits give low values 1 | locus YBR021W, strain FUR4, hits give low values 1 | locus YBR023C, strain chs3, hits give low values 1 | locus YBR171W, strain sec66, hits give low values 1 | locus YBR229C, strain ROT2, hits give low values 1.01 | locus YBR231C, strain swc5, hits give low values 0.992 | locus YBR279W, strain paf1, hits give low values 1.01 | locus YCL011C, strain gbp2, hits give low values 1.01 | locus YCL016C, strain dcc1, hits give low values 0.998 | locus YCL029C, strain bik1, hits give low values 0.993 | locus YCL061C, strain MRC1, hits give low values 1.01 | locus YCL069W, strain vba3, hits give low values 0.992 | locus YCR088W, strain abp1, hits give low values 0.998 | locus YDL005C, strain med2, hits give low values 0.996 | locus YDL035C, strain GPR1, hits give low values 1.01 | locus YDL040C, strain nat1, hits give low values 0.988 | locus YDL074C, strain BRE1, hits give low values 1 | locus YDL101C, strain DUN1, hits give low values 1.01 | locus YDL134C, strain PPH21, hits give low values 1.02 | locus YDL185W, strain tfp1, hits give low values 1 | locus YDL192W, strain arf1, hits give low values 1 | locus YDR001C, strain nth1, hits give low values 0.995 | locus YDR069C, strain doa4, hits give low values 0.989 | locus YDR101C, strain arx1, hits give low values 0.983 | locus YDR137W, strain rgp1, hits give low values 1 | locus YDR150W, strain NUM1, hits give low values 1.02 | locus YDR159W, strain sac3, hits give low values 0.978 | locus YDR162C, strain NBP2, hits give low values 1 | locus YDR195W, strain ref2 0.961 | locus YDR297W, strain sur2, hits give low values 1 | locus YDR318W, strain mcm21, hits give low values 0.994 | locus YDR334W, strain swr1, hits give low values 1 | locus YDR335W, strain msn5, hits give low values 0.994 | locus YDR388W, hits give low values 0.992 | locus YDR392W, strain spt3, hits give low values 0.876 | locus YDR502C, strain sam2, hits give low values 1.01 | locus YEL003W, strain gim4, hits give low values 1 | locus YEL037C, strain rad23, hits give low values 0.998 | locus YEL061C, strain CIN8 (second series), hits give low values 1 | locus YEL061C, strain CIN8, hits give low values 1.01 | locus YER015W, strain faa2, hits give low values 0.999 | locus YER016W, strain bim1, hits give low values 1 | locus YER110C, hits give low values 0.998 | locus YER111C, strain swi4, hits give low values 1.01 | locus YER155C, strain BEM2 (second series), hits give low values 1.01 | locus YER155C, strain BEM2, hits give low values 1.02 | locus YER167W, strain BCK2, hits give low values 1.01 | locus YFR010W, strain ubp6, hits give low values 0.994 | locus YGL078C, strain dbp3, hits give low values 1.01 | locus YGL086W, strain mad1, hits give low values 0.997 | locus YGL167C, strain pmr1, hits give low values 1 | locus YGL173C, strain kem1, hits give low values 0.996 | locus YGL227W, strain vid30, hits give low values 1 | locus YGL240W, strain doc1, hits give low values 0.98 | locus YGL248W, strain PDE1, hits give low values 1 | locus YGL253W, strain hxk2, hits give low values 0.984 | locus YGR078C, strain PAC10, hits give low values 1.01 | locus YGR135W, strain pre9, hits give low values 1.01 | locus YGR229C, strain SMI1, hits give low values 1.01 | locus YGR252W, strain gcn5, hits give low values 1.04 | locus YHR013C, strain ard1, hits give low values 0.983 | locus YHR027C, strain rpn1, hits give low values 0.994 | locus YHR030C, strain SLT2, hits give low values 1.01 | locus YHR079C, strain IRE1 (second series), hits give low values 1 | locus YHR094C, strain hxt1, hits give low values 1 | locus YHR129C, strain ARP1, hits give low values 1.02 | locus YHR142W, strain chs7, hits give low values 0.997 | locus YHR200W, strain rpn10, hits give low values 1 | locus YIL066C, strain RNR3, hits give low values 1.01 | locus YIL073C, strain SPO22, hits give low values 1 | locus YIL125W, strain kgd1, hits give low values 1 | locus YIR030C, strain dcg1, hits give low values 0.995 | locus YJL092W, strain hpr5, hits give low values 0.997 | locus YJL095W, strain BCK1 (second series), hits give low values 1 | locus YJL095W, strain BCK1, hits give low values 1.01 | locus YJL115W, strain asf1, hits give low values 1 | locus YJL129C, strain trk1, hits give low values 0.996 | locus YJL134W, strain LCB3, hits give low values 1.01 | locus YJL154C, strain vps35, hits give low values 1 | locus YJL164C, strain tpk1, hits give low values 1 | locus YJL166W, strain qcr8, hits give low values 0.991 | locus YJL168C, strain set2, hits give low values 0.992 | locus YJL187C, strain SWE1 (second series), hits give low values 1.01 | locus YJL187C, strain SWE1, hits give low values 1
